Reference: PMC7862700, “An all-to-all approach to the identification of sequence-specific readers for epigenetic DNA modifications on cytosine”

Legend:
Assay in all cases: DAPPL (digital affinity profiling via proximity ligation, sequencing); 10 mM Tris-HCl pH 7.5, 50 mM NaCl, 1 mM DTT, 4% glycerol, room temperature, 30 min; GST-TFs on glutathione beads, 16-mer random dsDNA library, 0.1% formaldehyde crosslink after washing; high values mean tight binding
Conditions in all cases: protein: recombinant; tags: N-terminal GST; dsDNA, one strand shown
FLI1 = biological target: T1, FLI1 (Homo sapiens, UniProt Q01543 1-452)
T1 sequence: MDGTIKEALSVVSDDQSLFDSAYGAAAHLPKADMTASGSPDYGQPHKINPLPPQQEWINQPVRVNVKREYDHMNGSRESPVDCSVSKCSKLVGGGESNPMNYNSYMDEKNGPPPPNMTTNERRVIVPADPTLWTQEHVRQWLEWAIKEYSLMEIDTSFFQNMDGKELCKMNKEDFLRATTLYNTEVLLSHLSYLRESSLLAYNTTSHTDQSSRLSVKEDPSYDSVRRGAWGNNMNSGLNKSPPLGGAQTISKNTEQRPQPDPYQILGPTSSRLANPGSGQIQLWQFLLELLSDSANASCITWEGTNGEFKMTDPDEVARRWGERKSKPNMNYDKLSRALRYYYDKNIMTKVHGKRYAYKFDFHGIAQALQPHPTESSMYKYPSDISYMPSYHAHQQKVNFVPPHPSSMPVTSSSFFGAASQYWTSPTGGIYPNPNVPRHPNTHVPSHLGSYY
In short: (§1)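 Binding signal is defined as a hexamer's read frequency for one factor over its frequency for the tag-only sample. To obtain reads, GST-fused human transcription factors were expressed in yeast, captured on glutathione beads, barcoded with DNA and pooled with that sample. Pools met 200 nmole of a 16-mer random double-stranded DNA library in Tris/NaCl/DTT/glycerol buffer for 30 min at room temperature before washing, 0.1% formaldehyde crosslinking, proximity ligation (BsaI/T4 ligase, 1 h, 37 °C), PCR and Illumina NextSeq500 sequencing.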

ELK1 = biological target: T2, ELK1 (Homo sapiens, UniProt P19419 1-428)
T2 sequence: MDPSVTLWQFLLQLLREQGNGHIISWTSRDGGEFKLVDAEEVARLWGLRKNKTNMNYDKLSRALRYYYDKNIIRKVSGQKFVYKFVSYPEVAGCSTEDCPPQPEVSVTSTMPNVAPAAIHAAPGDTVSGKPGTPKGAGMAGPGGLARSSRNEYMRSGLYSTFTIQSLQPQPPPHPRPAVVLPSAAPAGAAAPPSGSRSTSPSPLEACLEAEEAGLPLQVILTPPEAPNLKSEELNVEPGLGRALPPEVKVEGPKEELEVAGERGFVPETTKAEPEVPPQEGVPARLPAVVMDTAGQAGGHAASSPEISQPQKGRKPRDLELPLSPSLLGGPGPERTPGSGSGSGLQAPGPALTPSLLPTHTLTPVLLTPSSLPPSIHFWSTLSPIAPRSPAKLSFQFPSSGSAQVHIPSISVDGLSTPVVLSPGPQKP
In short: as §1

GABPA = biological target: T3, GABPA (Homo sapiens, UniProt Q06546 1-454)
T3 sequence: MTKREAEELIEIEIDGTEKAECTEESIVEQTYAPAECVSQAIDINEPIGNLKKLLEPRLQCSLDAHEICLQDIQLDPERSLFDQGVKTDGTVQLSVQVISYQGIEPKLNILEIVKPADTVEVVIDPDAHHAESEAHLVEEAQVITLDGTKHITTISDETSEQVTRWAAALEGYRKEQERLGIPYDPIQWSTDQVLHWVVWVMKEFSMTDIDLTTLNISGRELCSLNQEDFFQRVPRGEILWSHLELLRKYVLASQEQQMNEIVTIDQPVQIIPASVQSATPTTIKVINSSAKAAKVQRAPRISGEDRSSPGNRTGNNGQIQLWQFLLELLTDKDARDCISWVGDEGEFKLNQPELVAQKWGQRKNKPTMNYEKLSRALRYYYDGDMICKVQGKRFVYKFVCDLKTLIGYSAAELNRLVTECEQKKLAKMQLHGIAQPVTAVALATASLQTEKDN
In short: as §1

ERG = biological target: T4, ERG (Homo sapiens, UniProt P11308 1-479)
T4 sequence: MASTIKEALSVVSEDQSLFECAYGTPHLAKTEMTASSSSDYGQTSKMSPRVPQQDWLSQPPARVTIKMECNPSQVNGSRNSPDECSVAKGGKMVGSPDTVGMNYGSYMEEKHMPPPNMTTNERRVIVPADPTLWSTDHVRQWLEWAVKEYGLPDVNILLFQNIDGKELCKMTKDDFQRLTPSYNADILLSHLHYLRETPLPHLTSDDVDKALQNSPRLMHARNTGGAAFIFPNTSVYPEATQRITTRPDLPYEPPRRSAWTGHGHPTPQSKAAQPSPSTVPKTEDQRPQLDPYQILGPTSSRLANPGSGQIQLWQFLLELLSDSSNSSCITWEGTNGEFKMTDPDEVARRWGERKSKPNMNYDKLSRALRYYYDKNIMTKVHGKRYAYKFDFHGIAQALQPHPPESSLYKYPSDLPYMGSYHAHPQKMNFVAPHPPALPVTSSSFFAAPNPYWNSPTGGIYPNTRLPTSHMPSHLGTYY
In short: as §1

ELF1 = ELF1 (Homo sapiens, UniProt P32519 1-619)
In short: as §1

EHF = biological target: T5, EHF (Homo sapiens, UniProt Q9NZC4 1-300)
T5 sequence: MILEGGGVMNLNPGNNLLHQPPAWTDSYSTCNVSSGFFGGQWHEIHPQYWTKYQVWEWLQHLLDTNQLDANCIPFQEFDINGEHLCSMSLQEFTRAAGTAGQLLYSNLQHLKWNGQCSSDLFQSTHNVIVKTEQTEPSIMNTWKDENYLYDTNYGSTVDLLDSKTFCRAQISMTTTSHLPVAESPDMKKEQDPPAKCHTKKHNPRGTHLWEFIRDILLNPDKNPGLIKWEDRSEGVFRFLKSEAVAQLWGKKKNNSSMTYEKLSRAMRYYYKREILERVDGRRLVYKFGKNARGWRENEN
In short: as §1

SPI1 = SPI1 (Homo sapiens, UniProt P17947 1-270)
In short: as §1

SPIB = SPIB (Homo sapiens, UniProt Q01892 1-262)
In short: as §1

ELK3 = biological target: T6, ELK3 (Homo sapiens, UniProt P41970 1-407)
T6 sequence: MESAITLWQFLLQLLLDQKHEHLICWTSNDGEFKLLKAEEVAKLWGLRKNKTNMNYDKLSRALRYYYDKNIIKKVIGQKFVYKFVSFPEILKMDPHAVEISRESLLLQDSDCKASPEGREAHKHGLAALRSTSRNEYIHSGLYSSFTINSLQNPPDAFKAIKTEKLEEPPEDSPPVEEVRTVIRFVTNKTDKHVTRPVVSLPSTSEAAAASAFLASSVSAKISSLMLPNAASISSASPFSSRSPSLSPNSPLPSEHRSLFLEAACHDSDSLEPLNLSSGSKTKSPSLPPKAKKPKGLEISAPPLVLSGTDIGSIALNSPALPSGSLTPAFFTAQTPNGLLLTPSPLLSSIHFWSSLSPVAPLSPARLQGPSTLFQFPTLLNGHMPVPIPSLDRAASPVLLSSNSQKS
In short: as §1

Sequence of ELF1 (P32519 whole entry): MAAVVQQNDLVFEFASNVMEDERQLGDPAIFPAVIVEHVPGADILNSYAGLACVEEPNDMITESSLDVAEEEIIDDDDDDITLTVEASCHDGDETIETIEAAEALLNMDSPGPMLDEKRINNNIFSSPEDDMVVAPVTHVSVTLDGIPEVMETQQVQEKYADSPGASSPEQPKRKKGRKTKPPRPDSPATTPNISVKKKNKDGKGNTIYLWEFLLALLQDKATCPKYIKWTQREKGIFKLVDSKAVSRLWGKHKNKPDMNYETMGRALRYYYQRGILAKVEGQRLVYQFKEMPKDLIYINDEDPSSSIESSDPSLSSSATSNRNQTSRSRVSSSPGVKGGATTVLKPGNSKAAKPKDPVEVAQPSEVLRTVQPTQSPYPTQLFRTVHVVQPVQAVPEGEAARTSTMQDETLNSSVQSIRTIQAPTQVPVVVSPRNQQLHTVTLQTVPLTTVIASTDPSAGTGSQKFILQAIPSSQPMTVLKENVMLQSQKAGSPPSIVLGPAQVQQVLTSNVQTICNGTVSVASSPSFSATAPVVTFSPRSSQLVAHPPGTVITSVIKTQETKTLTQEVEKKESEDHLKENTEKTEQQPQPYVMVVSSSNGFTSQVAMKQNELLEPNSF
Sequence of SPIB (Q01892 whole entry): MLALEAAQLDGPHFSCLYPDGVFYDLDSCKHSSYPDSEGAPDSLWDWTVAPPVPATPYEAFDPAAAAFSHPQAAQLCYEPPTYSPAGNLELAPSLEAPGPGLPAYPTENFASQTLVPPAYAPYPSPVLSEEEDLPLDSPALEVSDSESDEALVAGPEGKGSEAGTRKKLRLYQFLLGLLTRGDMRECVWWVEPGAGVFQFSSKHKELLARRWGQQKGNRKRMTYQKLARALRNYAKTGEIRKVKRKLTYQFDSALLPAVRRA

Sequence	binding signal (FLI1)	binding signal (ELK1)	binding signal (GABPA)	binding signal (ERG)	binding signal (ELF1)	binding signal (EHF)	binding signal (SPI1)	binding signal (SPIB)	binding signal (ELK3)
AGCTTC	1.64 fold enrichment (6-mer frequency, TF over GST control)	1.86 fold enrichment (6-mer frequency, TF over GST control)	1.71 fold enrichment (6-mer frequency, TF over GST control)	1.83 fold enrichment (6-mer frequency, TF over GST control)	1.66 fold enrichment (6-mer frequency, TF over GST control)	1.83 fold enrichment (6-mer frequency, TF over GST control)	1.74 fold enrichment (6-mer frequency, TF over GST control)	1.78 fold enrichment (6-mer frequency, TF over GST control)	2.06 fold enrichment (6-mer frequency, TF over GST control)
GCTTGC	1.41 fold enrichment (6-mer frequency, TF over GST control)	1.28 fold enrichment (6-mer frequency, TF over GST control)	1.21 fold enrichment (6-mer frequency, TF over GST control)	1.14 fold enrichment (6-mer frequency, TF over GST control)	1.25 fold enrichment (6-mer frequency, TF over GST control)	1.28 fold enrichment (6-mer frequency, TF over GST control)	1.18 fold enrichment (6-mer frequency, TF over GST control)	1.24 fold enrichment (6-mer frequency, TF over GST control)	1.3 fold enrichment (6-mer frequency, TF over GST control)
CTTCAA	1.44 fold enrichment (6-mer frequency, TF over GST control)	1.35 fold enrichment (6-mer frequency, TF over GST control)	1.35 fold enrichment (6-mer frequency, TF over GST control)	1.28 fold enrichment (6-mer frequency, TF over GST control)	1.4 fold enrichment (6-mer frequency, TF over GST control)	1.26 fold enrichment (6-mer frequency, TF over GST control)	1.27 fold enrichment (6-mer frequency, TF over GST control)	1.4 fold enrichment (6-mer frequency, TF over GST control)	1.13 fold enrichment (6-mer frequency, TF over GST control)
AATTTC	1.65 fold enrichment (6-mer frequency, TF over GST control)	1.59 fold enrichment (6-mer frequency, TF over GST control)	1.75 fold enrichment (6-mer frequency, TF over GST control)	1.94 fold enrichment (6-mer frequency, TF over GST control)	1.6 fold enrichment (6-mer frequency, TF over GST control)	1.77 fold enrichment (6-mer frequency, TF over GST control)	1.47 fold enrichment (6-mer frequency, TF over GST control)	1.85 fold enrichment (6-mer frequency, TF over GST control)	1.79 fold enrichment (6-mer frequency, TF over GST control)
TGTTCT	1.4 fold enrichment (6-mer frequency, TF over GST control)	1.4 fold enrichment (6-mer frequency, TF over GST control)	1.28 fold enrichment (6-mer frequency, TF over GST control)	1.38 fold enrichment (6-mer frequency, TF over GST control)	1.39 fold enrichment (6-mer frequency, TF over GST control)	1.4 fold enrichment (6-mer frequency, TF over GST control)	1.29 fold enrichment (6-mer frequency, TF over GST control)	1.35 fold enrichment (6-mer frequency, TF over GST control)	1.21 fold enrichment (6-mer frequency, TF over GST control)
CTCCGA	1.35 fold enrichment (6-mer frequency, TF over GST control)	1.42 fold enrichment (6-mer frequency, TF over GST control)	1.45 fold enrichment (6-mer frequency, TF over GST control)	1.34 fold enrichment (6-mer frequency, TF over GST control)	1.37 fold enrichment (6-mer frequency, TF over GST control)	1.39 fold enrichment (6-mer frequency, TF over GST control)	1.44 fold enrichment (6-mer frequency, TF over GST control)	1.52 fold enrichment (6-mer frequency, TF over GST control)	1.33 fold enrichment (6-mer frequency, TF over GST control)
TTTTTC	1.21 fold enrichment (6-mer frequency, TF over GST control)	1.15 fold enrichment (6-mer frequency, TF over GST control)	1.32 fold enrichment (6-mer frequency, TF over GST control)	1.14 fold enrichment (6-mer frequency, TF over GST control)	1.22 fold enrichment (6-mer frequency, TF over GST control)	1.23 fold enrichment (6-mer frequency, TF over GST control)	1.33 fold enrichment (6-mer frequency, TF over GST control)	1.14 fold enrichment (6-mer frequency, TF over GST control)	1.39 fold enrichment (6-mer frequency, TF over GST control)
